# Source: PubChem BioAssay AID1508601 (ICCB-Longwood Screening Facility, Harvard Medical School, 2020)
# Screen size: about 5,700 compounds; about 85 (1%) were called active. No stated cut-off is given here; in the data, active means p53-positive nuclei above about 36% (passing the limit was not always enough); inactive means the rest. What follows is part of a selection rich in actives, with near analogues and random picks from the rest.
# Tests used:
# [1] = p53 stabilisation in HPV-positive human cells, imaging, p53-positive nuclei imaging, 24 h, 48 h (AID 1508601); settings: 24/48 h
# [2] = molecular target: Cellular tumor antigen p53 (Homo sapiens) (UniProt P04637); assay: as above; settings: 24/48 h, stronger effect = higher value
# Sequence of Cellular tumor antigen p53 (Homo sapiens) (P04637 whole entry, looked up): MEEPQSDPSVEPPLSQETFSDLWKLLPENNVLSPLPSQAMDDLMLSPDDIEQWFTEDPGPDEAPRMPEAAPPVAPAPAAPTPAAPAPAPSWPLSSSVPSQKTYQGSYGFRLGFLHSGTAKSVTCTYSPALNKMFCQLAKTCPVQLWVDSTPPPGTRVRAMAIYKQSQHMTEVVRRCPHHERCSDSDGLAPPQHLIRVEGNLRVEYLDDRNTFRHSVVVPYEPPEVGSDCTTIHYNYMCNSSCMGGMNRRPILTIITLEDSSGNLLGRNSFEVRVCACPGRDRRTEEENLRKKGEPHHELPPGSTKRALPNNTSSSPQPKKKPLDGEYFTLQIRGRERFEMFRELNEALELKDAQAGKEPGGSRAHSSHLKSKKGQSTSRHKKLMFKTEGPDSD
# [3] = measured here: cell number at 24 h, concentration not given here
# [4] = measured here: cell number at 48 h, concentration not given here
# [5] = measured here: p53 positive nuclei at 24 h, concentration not given here
# [6] = measured here: cell number at 24 h, Library stock concentration: 10 mM
# [7] = measured here: cell number at 48 h, Library stock concentration: 10 mM
# [8] = Library stock concentration: 10 mM
# [9] = measured here: p53 positive nuclei at 24 h, Library stock concentration: 10 mM
# [10] = measured here: cell number at 24 h, Library stock concentration: 3.33 mM
# [11] = measured here: cell number at 48 h, Library stock concentration: 3.33 mM
# [12] = Library stock concentration: 3.33 mM
# [13] = measured here: p53 positive nuclei at 24 h, Library stock concentration: 3.33 mM
smiles,measurement,setting,value
O=C(Nc1ccc2nccnc2c1)c1csc(Cc2ccccc2)n1,"nuclei count, normalised",[1]; [3],101%
same,"nuclei count, normalised",[1]; [4],102%
same,"p53-positive nuclei, normalised",[2]; concentration not given here,0.478% (inactive)
same,"p53-positive nuclei, normalised",[2]; [5],0.426%
O=C(O)CCCCCCCCCCCNC(=O)NC12CC3CC(CC(C3)C1)C2,"nuclei count, normalised","[1]; measured here: cell number at 24 h, Library stock concentration: 46 uM",111%
same,"nuclei count, normalised","[1]; measured here: cell number at 24 h, Library stock concentration: 278 uM",105%
same,"nuclei count, normalised","[1]; measured here: cell number at 24 h, Library stock concentration: 1.67 mM",106%
same,"nuclei count, normalised",[1]; [6],101%
same,"nuclei count, normalised",[1]; [3],106%
same,"nuclei count, normalised","[1]; measured here: cell number at 48 h, Library stock concentration: 46 uM",111%
same,"nuclei count, normalised","[1]; measured here: cell number at 48 h, Library stock concentration: 278 uM",105%
same,"nuclei count, normalised","[1]; measured here: cell number at 48 h, Library stock concentration: 1.67 mM",103%
same,"nuclei count, normalised",[1]; [7],101%
same,"nuclei count, normalised",[1]; [4],113%
same,"p53-positive nuclei, normalised",[2]; Library stock concentration: 46 uM,-0.188% (inactive)
same,"p53-positive nuclei, normalised",[2]; Library stock concentration: 278 uM,0.036% (inactive)
same,"p53-positive nuclei, normalised",[2]; Library stock concentration: 1.67 mM,0.0433% (inactive)
same,"p53-positive nuclei, normalised",[2]; [8],0.0468% (inactive)
same,"p53-positive nuclei, normalised",[2]; concentration not given here,-0.166% (inactive)
same,"p53-positive nuclei, normalised","[2]; measured here: p53 positive nuclei at 24 h, Library stock concentration: 46 uM",-0.135%
same,"p53-positive nuclei, normalised","[2]; measured here: p53 positive nuclei at 24 h, Library stock concentration: 278 uM",-0.135%
same,"p53-positive nuclei, normalised","[2]; measured here: p53 positive nuclei at 24 h, Library stock concentration: 1.67 mM",0.0415%
same,"p53-positive nuclei, normalised",[2]; [9],-0.0737%
same,"p53-positive nuclei, normalised",[2]; [5],-0.144%
COC(=O)C=CC(=O)N(O)CCCCNCc1ccc(COC(=O)Nc2cccc3ccccc23)cc1,"nuclei count, normalised","[1]; measured here: cell number at 24 h, Library stock concentration: 80 uM",119%
same,"nuclei count, normalised","[1]; measured here: cell number at 24 h, Library stock concentration: 400 uM",118%
same,"nuclei count, normalised","[1]; measured here: cell number at 24 h, Library stock concentration: 2 mM",116%
same,"nuclei count, normalised",[1]; [6],97.3%
same,"nuclei count, normalised","[1]; measured here: cell number at 48 h, Library stock concentration: 80 uM",112%
same,"nuclei count, normalised","[1]; measured here: cell number at 48 h, Library stock concentration: 400 uM",113%
same,"nuclei count, normalised","[1]; measured here: cell number at 48 h, Library stock concentration: 2 mM",110%
same,"nuclei count, normalised",[1]; [7],92.8%
same,"p53-positive nuclei, normalised",[2]; Library stock concentration: 80 uM,-0.786% (inactive)
same,"p53-positive nuclei, normalised",[2]; Library stock concentration: 400 uM,-0.552% (inactive)
same,"p53-positive nuclei, normalised",[2]; Library stock concentration: 2 mM,-0.616% (inactive)
same,"p53-positive nuclei, normalised",[2]; [8],-0.57% (inactive)
same,"p53-positive nuclei, normalised","[2]; measured here: p53 positive nuclei at 24 h, Library stock concentration: 80 uM",-0.122%
same,"p53-positive nuclei, normalised","[2]; measured here: p53 positive nuclei at 24 h, Library stock concentration: 400 uM",-0.0743%
same,"p53-positive nuclei, normalised","[2]; measured here: p53 positive nuclei at 24 h, Library stock concentration: 2 mM",-0.0278%
same,"p53-positive nuclei, normalised",[2]; [9],-0.0473%
CC(=O)OC1C(=O)[C@]2(C)C(O)CC3OC[C@@]3(OC(C)=O)C2C(OC(=O)c2ccccc2)[C@]2(O)CC(OC(=O)C(O)C(NC(=O)c3ccccc3)c3ccccc3)C(C)=C1C2(C)C (stereo partly specified),"nuclei count, normalised","[1]; measured here: cell number at 24 h, Library stock concentration: 500 nM",124%
same,"nuclei count, normalised","[1]; measured here: cell number at 24 h, Library stock concentration: 1.5 uM",89.9%
same,"nuclei count, normalised","[1]; measured here: cell number at 24 h, Library stock concentration: 4.6 uM",58.2%
same,"nuclei count, normalised","[1]; measured here: cell number at 24 h, Library stock concentration: 13.7 uM",49%
same,"nuclei count, normalised","[1]; measured here: cell number at 24 h, Library stock concentration: 41 uM",47.4%
same,"nuclei count, normalised","[1]; measured here: cell number at 24 h, Library stock concentration: 123 uM",43.5%
same,"nuclei count, normalised","[1]; measured here: cell number at 24 h, Library stock concentration: 370 uM",42%
same,"nuclei count, normalised","[1]; measured here: cell number at 24 h, Library stock concentration: 1.111 mM",43.9%
same,"nuclei count, normalised",[1]; [10],33.4%
same,"nuclei count, normalised","[1]; measured here: cell number at 24 h, Library stock concentration: 3.333 mM",39.5%
same,"nuclei count, normalised",[1]; [6],44%
same,"nuclei count, normalised","[1]; measured here: cell number at 48 h, Library stock concentration: 500 nM",119%
same,"nuclei count, normalised","[1]; measured here: cell number at 48 h, Library stock concentration: 1.5 uM",71.2%
same,"nuclei count, normalised","[1]; measured here: cell number at 48 h, Library stock concentration: 4.6 uM",36.2%
same,"nuclei count, normalised","[1]; measured here: cell number at 48 h, Library stock concentration: 13.7 uM",29.7%
same,"nuclei count, normalised","[1]; measured here: cell number at 48 h, Library stock concentration: 41 uM",28.6%
same,"nuclei count, normalised","[1]; measured here: cell number at 48 h, Library stock concentration: 123 uM",29.2%
same,"nuclei count, normalised","[1]; measured here: cell number at 48 h, Library stock concentration: 370 uM",26.7%
same,"nuclei count, normalised","[1]; measured here: cell number at 48 h, Library stock concentration: 1.111 mM",28.6%
same,"nuclei count, normalised",[1]; [11],27.2%
same,"nuclei count, normalised","[1]; measured here: cell number at 48 h, Library stock concentration: 3.333 mM",26.4%
same,"nuclei count, normalised",[1]; [7],28.4%
same,"p53-positive nuclei, normalised",[2]; Library stock concentration: 500 nM,0.615% (inactive)
same,"p53-positive nuclei, normalised",[2]; Library stock concentration: 1.5 uM,7.83% (inactive)
same,"p53-positive nuclei, normalised",[2]; Library stock concentration: 4.6 uM,11.3% (inactive)
same,"p53-positive nuclei, normalised",[2]; Library stock concentration: 13.7 uM,5.37% (inactive)
same,"p53-positive nuclei, normalised",[2]; Library stock concentration: 41 uM,2.36% (inactive)
same,"p53-positive nuclei, normalised",[2]; Library stock concentration: 123 uM,1.56% (inactive)
same,"p53-positive nuclei, normalised",[2]; Library stock concentration: 370 uM,0.755% (inactive)
same,"p53-positive nuclei, normalised",[2]; Library stock concentration: 1.111 mM,1.14% (inactive)
same,"p53-positive nuclei, normalised",[2]; [12],-0.197% (inactive)
same,"p53-positive nuclei, normalised",[2]; Library stock concentration: 3.333 mM,0.0812% (inactive)
same,"p53-positive nuclei, normalised",[2]; [8],0.227% (inactive)
same,"p53-positive nuclei, normalised","[2]; measured here: p53 positive nuclei at 24 h, Library stock concentration: 500 nM",-0.0449%
same,"p53-positive nuclei, normalised","[2]; measured here: p53 positive nuclei at 24 h, Library stock concentration: 1.5 uM",0.807%
same,"p53-positive nuclei, normalised","[2]; measured here: p53 positive nuclei at 24 h, Library stock concentration: 4.6 uM",1.13%
same,"p53-positive nuclei, normalised","[2]; measured here: p53 positive nuclei at 24 h, Library stock concentration: 13.7 uM",-0.0184%
same,"p53-positive nuclei, normalised","[2]; measured here: p53 positive nuclei at 24 h, Library stock concentration: 41 uM",0.131%
same,"p53-positive nuclei, normalised","[2]; measured here: p53 positive nuclei at 24 h, Library stock concentration: 123 uM",0.31%
same,"p53-positive nuclei, normalised","[2]; measured here: p53 positive nuclei at 24 h, Library stock concentration: 370 uM",0.493%
same,"p53-positive nuclei, normalised","[2]; measured here: p53 positive nuclei at 24 h, Library stock concentration: 1.111 mM",0.16%
same,"p53-positive nuclei, normalised",[2]; [13],-0.232%
same,"p53-positive nuclei, normalised","[2]; measured here: p53 positive nuclei at 24 h, Library stock concentration: 3.333 mM",0.515%
same,"p53-positive nuclei, normalised",[2]; [9],0.00376%
CN(C)Cc1ccc(S(=O)(=O)n2ccc(C=CC(=O)NO)c2)cc1,"nuclei count, normalised",[1]; [10],86.4%
same,"nuclei count, normalised",[1]; [11],84%
same,"p53-positive nuclei, normalised",[2]; [12],2.58% (inactive)
same,"p53-positive nuclei, normalised",[2]; [13],5%
Cc1[nH]c2ccccc2c1CCNCc1ccc(C=CC(=O)NO)cc1,"nuclei count, normalised",[1]; [10],37%
same,"nuclei count, normalised",[1]; [11],20.2%
same,"p53-positive nuclei, normalised",[2]; [12],107% (active)
same,"p53-positive nuclei, normalised",[2]; [13],92.9%
Cc1[nH]c2ccccc2c1CCNC(=O)c1cccs1,"nuclei count, normalised",[1]; [10],115%
same,"nuclei count, normalised",[1]; [11],109%
same,"p53-positive nuclei, normalised",[2]; [12],-0.163% (inactive)
same,"p53-positive nuclei, normalised",[2]; [13],-0.341%
